FUS yeast rescue – rescues growth of FUS-expressing yeast; S. cerevisiae FUS-expressing, growth rescue, OD600, 24 h; Potency, µM (series often up to 76.6 µM), usual class: activators; 390,000 tested, 0.24% active; AID 1347120;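 also: plate controls were DMSO vehicle for no effect and reference control for full effect; nearly all actives have a fitted effect of over 55% in size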
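FUS-expressing yeast, raffinose-pregrown, induced in 2% galactose minimal medium at OD 0.005; compounds in a dilution series, 24hr at 30C. Growth restoration read as absorbance at 600 nm. CP55940 positive control, DMSO negative.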
aSyn rescue – inhibitors of alpha-synuclein toxicity in yeast | Yeast expressing alpha-synuclein, growth rescue, BacTiter-Glo, 24 h | Potency, µM (doses to about 46.1 µM), inactives show at the highest dose growth rescue (activation), usual class: activators | 370,000 tested, 0.14% active; also: % of control where 0% means no effect; nearly all actives have a fitted effect of over 65% in size
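Screening used galactose-induced yeast with toxic alpha-synuclein levels, exposed to compound for 24 hr at 30 deg C. Cell growth, read with BacTiter-Glo luminescence, gave the measured signal.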
Abeta yeast res – restores growth of yeast expressing A-beta42 peptide. yeast expressing A-beta42, growth rescue, OD600, 48 h; response scale: 0% DMSO, 100% iron-clioquinol control. Potency, µM (highest dose often 46.1 µM), usual class: activators. 410,000 tested, 0.063% active. AID 1347071; also: nearly all actives have a fitted effect of over 55% in size
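Growth rescue measured by 600 nm absorbance after 48 h yeast culture at 30 C with compound. Values normalized between DMSO and an equimolar ferric chloride plus clioquinol control.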
PTAP TSG101 blk – blocks PTAP/TSG101 interaction to inhibit HIV-1 budding; Fluorescence polarization, FITC-PTAP peptide / Tsg101 binding; Potency, µM (highest dose often 115 µM), inactives show at the top dose activity change, negative = inhibition, usual class: inhibitors; 340,000 tested, under 10 active; active = well fitted inhibition curve with a large enough effect in the main read-out, with a control signal flat, not every such curve was filed as active; inconclusive = small, poorly fitted or top-dose-only effect, or effect the other way, or a change in a side signal; inactive = no such curve, though single readings can be large or run the other way; also: % of control where 0% means no effect
Target sequence (Q99816 whole entry, looked up): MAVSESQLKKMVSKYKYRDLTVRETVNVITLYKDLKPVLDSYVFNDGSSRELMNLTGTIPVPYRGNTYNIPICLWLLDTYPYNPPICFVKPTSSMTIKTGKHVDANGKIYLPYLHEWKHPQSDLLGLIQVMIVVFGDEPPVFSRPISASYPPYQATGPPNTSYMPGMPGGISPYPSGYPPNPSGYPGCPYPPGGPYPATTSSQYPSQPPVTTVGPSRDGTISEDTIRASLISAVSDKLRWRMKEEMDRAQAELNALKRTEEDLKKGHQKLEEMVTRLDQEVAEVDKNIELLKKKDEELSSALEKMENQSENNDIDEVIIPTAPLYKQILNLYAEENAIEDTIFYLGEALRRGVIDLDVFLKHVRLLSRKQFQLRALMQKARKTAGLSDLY
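Fluorescence polarization binding of Tsg101 binding domain (10 uM final) to FITC-labeled PTAP peptide (50 nM final) in HEPES pH 7.5 buffer with NaCl, Tween 20, EDTA, TCEP. Compounds added before peptide; binding 20 min at RT.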
TDP-43 yeast inh – TDP-43 toxicity inhibition in yeast | TDP-43 expressing yeast growth rescue, BacTiter-Glo, 24 h | 410,000 tested, 1.8% active | Potency, µM (top dose mostly 46.1 µM), for the others: at the top dose growth rescue (activation), hits mostly activators; also: % of control where 0% means no effect; nearly all actives have a fitted effect of over 50% in size
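Cell-based yeast growth screen: TDP-43 expression induced in galactose, inoculum OD600=0.02 after raffinose pregrowth to mid-log. Read-out BacTiter-Glo luminescence at 24 hr, 30 deg C; inhibition of toxicity seen as signal increase.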
The depositor's hits bear a star; i = inactive; ? = inconclusive; / = not tested or not shown; [ ] = remark or other dose. Most compounds without a hit are left out; they make up all but 2.1% or so of the library. Unless noted, calls follow the shape of the dose curve; as a rule, active = well fitted curve in the direction sought with a large enough effect; inconclusive = small, poorly fitted or top-dose-only effect, or another doubt; inactive = no such curve, though single readings can be large; an effect the other way counts as inactive or inconclusive. Potency is read from the fitted curve at half-maximal effect.

SMILES	FUS yeast rescue	aSyn rescue	Abeta yeast res	PTAP TSG101 blk	TDP-43 yeast inh
Cc1nc2c(C(=O)NCc3ccccc3Cl)c[nH]n2c(=O)c1Cc1cccc(Cl)c1	i	/	i	/	1%
Cc1ccccc1OCC(=O)NCC(=O)OC(c1ccccc1)c1ccccc1	/	-1%	/	/	/
CCc1cccc2sc(N3CCN(C(=O)C4CC4)CC3)nc12	i	/	i	/	11µM*
COc1ccc([C@H]2CC(=O)C=C(c3cccc(C(C)C)c3)C2)cc1OC	i	-5%	i	/	20µM*
CCOc1cc(-c2ccccc2)nc2c1CN(S(=O)(=O)c1ccc(C)cc1)C(c1cccc(Cl)c1)C2 (centres undefined)	i	0%	i	/	22%
Cc1cccc(-n2ccnc2SCC(=O)Nc2ccccc2C(F)(F)F)c1	i	3%	i	/	3%
COc1ccc(-c2cc3c(c4c2ccn4C)C2CCC3C2)cc1 (centres undefined)	i	-7%	i	/	35µM*
COC(=O)[C@@]12C[C@@H](CC(=O)NCc3ccc(OC)c(OC)c3)C(=O)N(Cc3ccc4c(c3)OCO4)C1=CCC(C)(C)C2	13µM*	-1%	i	/	-2%
Cc1cccc(-c2cc(C(=O)NCc3ccccn3)c3ccccc3n2)c1	/	-3%	i	0%	35µM*
CCOC(=O)c1ccc(NC(=S)N2CCSC2c2ccc(Cl)cc2)cc1 (centres undefined)	?	14%	i	-1%	16µM*
COc1cccc(C2=C(C(C)=O)Sc3nncn3N2C(C)=O)c1	i	/	i	/	35µM*
CCNC(=O)Nc1ccc2c(c1)C(=O)N(C)[C@H]1CC[C@H](CC(=O)N[C@H](C)c3ccccc3)O[C@@H]1CO2	i	/	/	/	/
CCN(CC)S(=O)(=O)c1ccc(C(=O)NC(=S)N2CCCCC2C)cc1 (centres undefined)	i	7%	i	/	22%
CCn1cc2nc(SCC(=O)Nc3cc(OC)cc(OC)c3)n(Cc3ccc(Cl)cc3)c(=O)c2n1	22µM*	/	i	/	3%
N#Cc1c(NC(=O)C2CC(c3c(F)cccc3Cl)=NO2)sc2c1CCC2 (centres undefined)	/	7%	i	-2%	14%
CN(CCNC(=O)c1cc2c(=O)n(C)c3ccccc3c2n1C)Cc1ccccc1	i	?	i	-2%	-3%
CC(NC(=S)Nc1cccc(C(F)(F)F)c1)C(C)(C)C (centres undefined)	i	-34%	13µM*	-4%	19%
Cc1[nH]nc2ncc(C(=O)c3ccccc3O)cc12	13µM*	-6%	i	-6%	19%
COc1ccc(OC)c(S(=O)(=O)NC(=O)C2(C)CCN2C(=O)CC2CCCC2)c1 (centres undefined)	i	10%	i	/	-16%
Cc1ccc(S(=O)(=O)N2CCCCC2)cc1NC(=O)COC(=O)c1cccc(O)c1	i	-2%	i	/	13%
C=CCOc1ccc(C=CC(=O)c2c(O)c(OC)c(OC)c(OC)c2OC)cc1	/	13%	i	-3%	22µM*
CCOc1ccccc1NS(=O)(=O)c1ccc2c(c1)CC(C)N2C(=O)C1CC1 (centres undefined)	?	/	i	/	?
Cc1ccc(C(C)(C)C)c(SCC(=O)Nc2nnc(C)s2)c1	i	-1%	i	-1%	-11%
Cn1ccc2cc(S(=O)(=O)N3CCCN(C(=O)Nc4ccccc4Br)CC3)ccc21	i	1%	i	/	?
CCCn1nc(NS(C)(=O)=O)c2cc3cccc(C)c3nc21	?	16%	i	-4%	35µM*
SMILES	FUS yeast rescue	aSyn rescue	Abeta yeast res	PTAP TSG101 blk	TDP-43 yeast inh
COc1ccc(NN=Nc2ccc([N+](=O)[O-])cc2)cc1	i	-9%	?	-2%	18µM*
O=S(=O)(CC1NCc2ccccc21)NCCc1ccccc1 (centres undefined)	i	/	/	/	/
COCCCn1c(N)c(-c2nc3ccccc3n2C)c2nc3ccccc3nc21	i	0%	i	1%	-8%
COc1ncnc2c1ncn2CCCNCCCN1CCCC1=O	i	11%	i	/	21%
Cc1ccc(NC(=O)Cn2c(=O)n(CCC(C)C)c(=O)c3cccnc32)cc1C	i	/	i	/	-3%
Cc1cc(Cl)ccc1C(=O)C1CCCN(C(=O)c2ccsc2)C1 (centres undefined)	i	10%	i	-1%	13µM*
Cc1nc(N2CCCCC2C)c2c(C)c(C(=O)Nc3ccccc3C(F)(F)F)sc2n1 (centres undefined)	i	-24%	i	-8%	14µM*
CCOC(=O)Nc1ccc(Oc2ccccc2)cc1	i	-1%	i	-2%	11µM*
COc1ccc(N2CCN(C(=O)CCc3c(C)nc4c(-c5ccccc5)c(C)nn4c3C)CC2)cc1	?	/	i	/	22µM*
CC(=O)NC(Cc1c(F)c(F)c(F)c(F)c1F)C(=O)NCC(N)C(=O)c1ccccc1 (centres undefined)	/	-2%	/	/	/
Cc1cc(C)cc(OCC(=O)NNC(=O)c2cc(C)[nH]n2)c1	i	1%	i	-1%	-23%
COc1cccc(NC(=O)CN(C)CC(=O)Nc2ccc(Cl)cc2[N+](=O)[O-])c1	i	7%	i	-5%	18µM*
COc1cccc(-c2sc3ccc(OC)cc3c2-c2ccc(OCCN(C)C)cc2)c1	32µM*	-57%	i	0%	-55%
O=C(N/N=C/C=C/c1ccccc1)c1ccncc1	i	6%	i	1%	10%
CCc1nn2c(-c3ccccc3OC)ccnc2c1-c1ccc(F)cc1	i	/	i	/	9%
Cc1nc(N2CCCCC2)sc1C(=O)c1ccc(SCCO)c([N+](=O)[O-])c1	i	26%	i	-9%	35µM*
Cc1nc(CS(=O)(=O)c2ccc(Cl)cc2)cc(Sc2ccc(Cl)cc2)n1	i	4%	i	-3%	28µM*
Cc1nc2ccc(NC(=O)c3cccc(C(F)(F)F)c3)cc2o1	i	-12%	i	-5%	11µM*
COc1ccc(C(=O)N2N=C(c3cccs3)CC2c2ccccc2O)cc1 (centres undefined)	i	18µM*	i	0%	28%
CN(C)S(=O)(=O)Oc1ccsc1C(=O)Nc1cccc(Cl)c1Cl	i	9%	i	0%	18µM*
O=C(c1ccccc1)N1CCN(CC(O)COc2cccc3ccccc23)CC1 (centres undefined)	i	6%	i	-2%	9%
COc1ccc(OC)c(C(=O)COC(=O)c2ccc([N+](=O)[O-])o2)c1	i	-37%	i	-1%	22µM*
Cc1cc(/C=N/NC(N)=S)c(C)n1-c1ccc(Cl)c(Cl)c1	i	11%	?	-5%	18µM*
CNc1nc(Oc2cccc(F)c2)c2sccc2n1	i	10%	i	/	8%
CCn1c(-c2ccccc2)c(C(=O)CCl)c2ccccc21	i	11µM*	i	-3%	0%

Source: PubChem
